HTR5A inv ctr = counter-screen for OPRM1-OPRD1 inverse agonists: human HTR5A inverse agonism | HTR5A cell line, luminescence | inhibition, % at 9.3 µM | P47898 | 340,000 tested, 0.083% active | AID 504634; in the data active = inhibition mostly above about 23%, no sharp cut-off; inactive = mostly below about 18%;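 note: 0% = cells with DMSO and 100% = no-cell wells with DMSO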
OPRM1-OPRD1 ag = agonists of human mu-delta opioid receptor heterodimerization. activation, % at 9.3 µM. 340,000 tested, 0.3% active. P35372+P41143. cells, OPRM1-OPRD1 heterodimerization, luminescence; in the data active = activation above about 18%;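 note: 0% = vehicle-treated cells and 100% = reference agonist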
MOR-DOR inv ag = mu-delta opioid heterodimer inverse agonism; cell-based MOR-DOR heterodimer luminescence; inhibition, % at 9.3 µM; 340,000 tested, 0.21% active; AID 504357; in the data active = inhibition above about 22%, passing the limit was not always enough;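 note: 0% = cells with DMSO and 100% = wells without cells with DMSO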
HTR2A ag = mouse HTR2A agonism via beta-arrestin recruitment. P35363. CHO-K1 mHTR2A beta-arrestin complementation, luminescence; percent of 30 µM serotonin response. 360,000 tested, 0.66% active. AID 624169. activation, % at 7.6 µM;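 active = activation above a run cutoff, the mean activation of all tested compounds plus 3 SD, cut at about 14% in these data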;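 note: 0% = plate median of compound wells and 100% = 30 µM serotonin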
Target sequence (P35363 whole entry, looked up): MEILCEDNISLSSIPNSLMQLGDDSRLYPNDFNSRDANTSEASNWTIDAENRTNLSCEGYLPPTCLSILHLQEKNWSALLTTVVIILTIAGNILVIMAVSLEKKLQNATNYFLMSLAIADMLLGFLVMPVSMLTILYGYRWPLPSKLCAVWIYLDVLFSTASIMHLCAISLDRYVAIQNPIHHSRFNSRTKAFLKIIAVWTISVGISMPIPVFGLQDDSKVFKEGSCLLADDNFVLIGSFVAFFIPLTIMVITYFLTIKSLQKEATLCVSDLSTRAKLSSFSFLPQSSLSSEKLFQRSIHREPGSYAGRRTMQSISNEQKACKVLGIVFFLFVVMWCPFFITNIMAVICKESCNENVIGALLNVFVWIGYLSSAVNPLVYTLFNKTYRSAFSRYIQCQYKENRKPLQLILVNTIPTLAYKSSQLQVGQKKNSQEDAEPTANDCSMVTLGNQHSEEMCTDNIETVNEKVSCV
HTR5A ag = counter-screen for OPRM1-OPRD1 agonists: human HTR5A agonism | activation, % at 9.3 µM | HTR5A agonist assay, luminescence, cell-based | 340,000 tested, 0.61% active | P47898; in the data active = activation mostly above about 9.5%, no sharp cut-off; inactive = mostly below about 7.6%;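 note: 0% = cells with vehicle only and 100% = reference agonist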
An asterisk follows results filed as active. Most compounds without a hit are left out; they make up all but 1.6% or so of the library.

Results for COc1ccc(CN2C(=O)C(CC(C)C)Nc3ncnc(N4CCN(c5ccccn5)CC4)c32)cc1 (stereo not drawn) ?
HTR5A inv ctr: 13; OPRM1-OPRD1 ag: 2; MOR-DOR inv ag: -14; HTR2A ag: -2; HTR5A ag: -1

Results for COc1cc(NS(=O)(=O)c2ccc(C)cc2)c2ncccc2c1 ?
HTR5A inv ctr: 18; OPRM1-OPRD1 ag: -9; MOR-DOR inv ag: 47*; HTR2A ag: -2; HTR5A ag: -3

How did CC1Nc2ncnc(N3CCN(c4ccccn4)CC3)c2N(Cc2ccccc2)C1=O (stereo not drawn) do in these assays?
HTR5A inv ctr: 43*; OPRM1-OPRD1 ag: -10; MOR-DOR inv ag: 45*; HTR2A ag: -20; HTR5A ag: -14

What do the screens show for `COC(=O)C1=C(C)N(Cc2ccccc2)C(=NCc2ccccc2)N[C@H]1c1cccc(C(F)(F)F)c1`?
HTR5A inv ctr: -76; OPRM1-OPRD1 ag: 15; MOR-DOR inv ag: -83; HTR2A ag: 5; HTR5A ag: 13*

Results for CCN1CCN(C(=O)c2ccc3c(=O)n(C4CCCC4)c(=S)[nH]c3c2)CC1 ?
HTR5A inv ctr: 12; OPRM1-OPRD1 ag: -2; MOR-DOR inv ag: 9; HTR2A ag: -3; HTR5A ag: 9.3*

What do the screens show for `COc1ccc(NC(=O)CSCc2cc(=O)n3c(C)csc3n2)cc1`?
HTR5A inv ctr: 0; OPRM1-OPRD1 ag: 0; MOR-DOR inv ag: 0; HTR2A ag: 8; HTR5A ag: 3

What do the screens show for `O=C(c1ccc2c(=O)n(C3CCCC3)c(=S)[nH]c2c1)N1CCN(C2CCCCC2)CC1`?
HTR5A inv ctr: -12; OPRM1-OPRD1 ag: -1; MOR-DOR inv ag: 6; HTR2A ag: 9; HTR5A ag: 4

What do the screens show for `Cc1ccc(CN2C(=O)C(C)Nc3ncnc(N4CCN(c5ccccn5)CC4)c32)cc1` (stereo not drawn)?
HTR5A inv ctr: 56*; OPRM1-OPRD1 ag: -12; MOR-DOR inv ag: 55*; HTR2A ag: -26; HTR5A ag: -17

Results for Cc1ccc(NC(=O)N2CCCC2C(=O)NCC2CCCO2)cc1 (stereo not drawn) ?
HTR5A inv ctr: 15; OPRM1-OPRD1 ag: -2; MOR-DOR inv ag: 9; HTR2A ag: 0; HTR5A ag: -6

What do the screens show for `CC(C)N(C(=O)CSc1nc2ccccc2n1Cc1ccccc1)C(C)C`?
HTR5A inv ctr: -23; OPRM1-OPRD1 ag: -1; MOR-DOR inv ag: 4; HTR2A ag: -4; HTR5A ag: 10.0*

How did CNC(=S)NCCN1CCOCC1 do in these assays?
HTR5A inv ctr: 14; OPRM1-OPRD1 ag: -1; MOR-DOR inv ag: 7; HTR2A ag: 2; HTR5A ag: 13*

What do the screens show for `COc1ccc(S(=O)(=O)Nc2ccccn2)cc1`?
HTR5A inv ctr: -3; OPRM1-OPRD1 ag: -1; MOR-DOR inv ag: 3; HTR2A ag: -2; HTR5A ag: 2

How did COC(=O)C1=C(C)N(Cc2ccccc2)C(=NCc2cccc(Cl)c2)N[C@H]1c1cccc(F)c1 do in these assays?
HTR5A inv ctr: -8; OPRM1-OPRD1 ag: 28*; MOR-DOR inv ag: -154; HTR2A ag: -5; HTR5A ag: 3

How did O=C(c1ccccc1)N1N=C(c2cccs2)CC1c1ccccc1O (stereo not drawn) do in these assays?
HTR5A inv ctr: 4; OPRM1-OPRD1 ag: 16; MOR-DOR inv ag: -83; HTR2A ag: 11; HTR5A ag: 14

How did O=C(CCc1ccccc1)NNC(=S)NC(=O)c1ccccc1 do in these assays?
HTR5A inv ctr: 11; OPRM1-OPRD1 ag: -2; MOR-DOR inv ag: 14; HTR2A ag: 2; HTR5A ag: -2

Results for O=S(=O)(c1ccc2c(c1)OCCO2)N1CCN(Cc2ccccc2)CC1 ?
HTR5A inv ctr: -14; OPRM1-OPRD1 ag: -1; MOR-DOR inv ag: 4; HTR2A ag: -8; HTR5A ag: 14*

Results for C/C(CC(=O)Nc1ccc(C)c(Cl)c1)=N\NC(=O)Cc1ccccc1 ?
HTR5A inv ctr: -32; OPRM1-OPRD1 ag: 1; MOR-DOR inv ag: -7; HTR2A ag: -3; HTR5A ag: 12*

Results for O=C(c1ccccc1Cl)N1N=C(c2cccs2)CC1c1cccc(O)c1 (stereo not drawn) ?
HTR5A inv ctr: -1; OPRM1-OPRD1 ag: -2; MOR-DOR inv ag: 12; HTR2A ag: 2; HTR5A ag: 11*

How did COc1ccc(CN2C(=O)C(C)Nc3ncnc(N4CCN(c5ccccn5)CC4)c32)cc1 (stereo not drawn) do in these assays?
HTR5A inv ctr: 63*; OPRM1-OPRD1 ag: -12; MOR-DOR inv ag: 70*; HTR2A ag: -20; HTR5A ag: -22

Assay outcomes: PubChem, The Scripps Research Institute Molecular Screening Center
